Source: PubChem BioAssay AID504848 (National Center for Advancing Translational Sciences (NCATS), 2011)
In all, about 2,300 compounds went through this assay and about 1,400 (61%) were called active. Another 29% or so got no clear call; they are omitted. Calls come from the whole dose curve; as a rule, active = well fitted inhibition curve with a large enough effect; inconclusive = small, poorly fitted or top-dose-only effect, or effect the other way; inactive = no such curve, though single readings can be large or run the other way. The set was probably picked from earlier hits. The list shows a part of the results.
Potency is the fitted concentration of half-maximal effect.

Assay: Confirmation screen for delayed death inhibitors of the malarial parasite plastid, 96 hour incubation; note: nearly all actives have a fitted effect of over 60% in size
Settings: P. falciparum luciferase growth in erythrocytes; series mostly up to 28.7 µM
Method in brief: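 Two-generation (96 h, 37 C) exposure of P. falciparum carrying an integrated firefly luciferase reporter in erythrocytes, 0.1% parasitemia and 2% hematocrit final, Albumax-supplemented RPMI. Luminescence decrease measures growth inhibition.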
In the case of `CCCOc1ccccc1/C=C1\SC(N2CCCCC2)=NC1=O`, the Potency is reported as 0.891 µM (active). With `CCCCN(C)CCNC(=O)c1cc2c(=O)[nH]c3ccccc3c2n1C` the Potency was 12.6 µM (active). For `Cc1cc(C)cc(NC(=O)c2cc(S(=O)(=O)NCc3ccco3)ccc2F)c1`, the Potency was “inactive”. In the case of `CCc1ccc(OCCNC(=O)c2ccco2)cc1`, the Potency is reported as 12.6 µM (active). In the case of `COc1ccc(NC(=O)NC2CCCc3ccccc32)c(OC)c1` (stereo not drawn), the Potency is reported as 6.31 µM (active). In the case of `O=C(O)C1CC=CCC1C(=O)Nc1ccc(S(=O)(=O)N2CCCc3ccccc32)cc1` (stereo not drawn), the Potency is reported as “inactive”. With `O=C(c1cccc(S(=O)(=O)N2CCc3ccccc32)c1)N1CCN(c2ccccc2)CC1` the Potency was 11.2 µM (active). In the case of `CCCC1O[C@@H]2CC3C4CCC5=CC(=O)C=C[C@]5(C)C4C(OC(C)=O)C[C@]3(C)[C@]2(C(=O)COC(C)=O)O1` (stereo partly drawn), the Potency is reported as 1.41 µM (active). With `Cc1ccccc1NC(=O)Cc1nnc(SCC(=O)NC2CCCCC2)n1C` the Potency was “inactive”. For `O=C(Nc1ccccc1N1CCOCC1)c1cccc(S(=O)(=O)N2CCOCC2)c1`, the Potency was 11.2 µM (active). In the case of `CC1CN(c2nc(-c3ccc(Br)cc3)nnc2-c2ccccc2)CC(C)N1` (stereo not drawn), the Potency is reported as 2.82 µM (active). For `Cc1ccc(C(=O)NNc2c3ccccc3nc3ccccc23)cc1`, the Potency was 10 µM (active). For `CCc1ccc(N/C(SCc2cccc(F)c2)=C(/C#N)C(=O)NCc2ccco2)cc1`, the Potency was 7.94 µM (active). With `Cc1cccc(C(=O)Nc2ccccc2SCC2CSc3nc4ccccc4c(=O)n32)c1` (stereo not drawn) the Potency was 3.98 µM (active). In the case of `COc1ccc(C2CC(=O)C3=C(C2)Nc2ccccc2NC3c2coc3ccccc3c2=O)cc1OC` (stereo not drawn), the Potency is reported as 1.12 µM (active). In the case of `Nc1c(C(=O)CSc2nc3ccccc3o2)c(=O)[nH]c(=O)n1C1CC1`, the Potency is reported as 12.6 µM (active). For `Brc1cccc(OCCCCN2CCCCC2)c1`, the Potency was 12.6 µM (active). With `O=C(c1ccccc1)N1CCCC(c2ccc(Cl)cc2)=N1` the Potency was 12.6 µM (active). In the case of `CC[C@@H](C)C(NC(=O)OC(C)(C)C)c1cn([C@@H](Cc2ccc(O)cc2)C(=O)N2CCN(C(=O)OC(C)(C)C)CC2)nn1` (stereo partly drawn), the Potency is reported as 8.91 µM (active). With `Cc1ccccc1C1c2[nH]c3ccccc3c2CCN1Cc1cccn1-c1ncccn1` (stereo not drawn) the Potency was 14.1 µM (active). In the case of `CN(C)CCn1c(=O)n(Cc2ccco2)c(=O)c2c3c(sc21)CCCCC3`, the Potency is reported as 10 µM (active). With `Cc1ccc(/C=N/NC(=O)CSc2nc3ccccc3c(=O)n2-c2ccccc2C)s1` the Potency was 6.31 µM (active). For `COc1ccc(CNn2c(-c3ccccc3F)nc3ccccc3c2=O)cc1OC`, the Potency was 5.01 µM (active). In the case of `O=C(C[C@@H]1C/C=C\CC[C@@H](Cc2ccc(F)cc2)C(=O)OC[C@@H]2CCCN2C1=O)NCCO`, the Potency is reported as 10 µM (active). For `Cc1nn(CCCC(=O)NCc2ccco2)c(=O)c2nn(-c3ccccc3)c(C)c12`, the Potency was 11.2 µM (active). With `CC(=O)c1c(C)cc(C)c(CSc2nc(C)cc(=O)[nH]2)c1C` the Potency was “inactive”. In the case of `CCOc1ccccc1NC(=O)NC1Cc2ccccc2C1`, the Potency is reported as 12.6 µM (active). In the case of `Cc1cccc(CS(=O)(=O)c2ncc(Cl)c(C(=O)Nc3c(C)cccc3C)n2)c1`, the Potency is reported as “inactive”. In the case of `N#C/C(=C\c1coc2ccccc2c1=O)C(N)=S`, the Potency is reported as 11.2 µM (active). With `CCC(=O)Nc1cccc(C(=O)/C=C/c2cc(Br)ccc2OC)c1` the Potency was 7.94 µM (active). For `Cc1ccc(S(=O)(=O)N2CCC(C(=O)Nc3ccc(S(=O)(=O)N4CCCC4)cc3)CC2)cc1C`, the Potency was 7.08 µM (active). For `O=C(NCCCn1ccnc1)C(=O)NCC1OCCN1S(=O)(=O)c1ccc(F)cc1` (stereo not drawn), the Potency was “inactive”. With `O=C(N/N=C/c1cccn1-c1ccc([N+](=O)[O-])cc1)c1cccnc1` the Potency was 11.2 µM (active). For `CCOC(=O)N1CCN(C(=O)c2ccc3c(c2)N(Cc2cc(C)ccc2C)C(=O)c2ccccc2S3=O)CC1` (stereo not drawn), the Potency was 3.98 µM (active). For `CCCCCCCNC(=O)C1(CC2CC(c3ccc(Cl)cc3)=NO2)CCN(C(=O)C2CCCC2)CC1` (stereo not drawn), the Potency was 10 µM (active). In the case of `S=c1[nH]nc(-c2cc(-c3ccccc3)n[nH]2)n1/N=C/C(Br)=C/c1ccccc1`, the Potency is reported as 3.98 µM (active). With `O=C(CSc1nnc2ccc(-c3cccnc3)nn12)Nc1cccc(F)c1` the Potency was 8.91 µM (active). In the case of `O=C(COc1ccccc1)N1CCN(S(=O)(=O)c2ccc(Br)cc2)CC1`, the Potency is reported as 10 µM (active). For `CC1CCN(CCNC(=O)C2CCN(S(=O)(=O)c3cccc4nsnc34)CC2)CC1`, the Potency was 7.94 µM (active). In the case of `C=CCNC(=O)c1onc(CSc2cccc(C)c2)c1C(=O)O`, the Potency is reported as “inactive”. With `COCCN(C(=O)CCCC(=O)Nc1ccccn1)C(C(=O)NC1CCCCC1)c1ccc(C)cc1` (stereo not drawn) the Potency was 10 µM (active). In the case of `COc1cc([N+](=O)[O-])c(OC)cc1SCc1n[nH]c(=S)n1-c1ccc(F)cc1`, the Potency is reported as 15.8 µM (active). For `Cc1cc[n+]2cc(-c3cccc([N+](=O)[O-])c3)c(-c3cccc([N+](=O)[O-])c3)cc2c1`, the Potency was 0.112 µM (active).
